Marburg entry – Marburg virus entry inhibition. Marburg virus pseudotype entry/binding inhibition, cell-based. Potency, µM (series often up to 49.2 µM), for the others: at the highest dose activity change, negative = inhibition, actives largely listed as inhibitors. 18,000 compounds, 6.5% hits. AID 720532
Lassa entry – Lassa virus entry inhibition | AID 720533 | 18,000 compounds, 4.1% hits | Lassa virus pseudotyped entry inhibition, cell-based qHTS | Potency, µM (titrated, usually from 49.2 µM), without a hit: at the top dose activity change, negative = inhibition, most hits filed as inhibitors
* hit, by the source's call; ? = inconclusive; . = no result given; ! = not active in a repeat; [ ] = another dose, or the depositor's remark. Compounds with a hit are over-represented: about 8.6% of the library has one in this group of screens. The call rests on the fitted dose curve; tested in HEK293 cells. On the % scale 0 is the no-effect control and ±100 the full control effect; potency means the concentration at half of the fitted maximal effect.

SMILES	Marburg entry	Lassa entry
COc1ccc2c(c1)[C@@H](NC(=O)C(F)(F)F)C1CCCCC21c1ccccc1 (some centres undefined)	-4.1%[8.59 µM]	4.6%[8.59 µM]
CCOC(=O)CN1C(=O)NC(CCc2ccccc2)C(C(=O)OC)=C1C (centres undefined)	-23.0%[8.59 µM]	.
C=C(C)C(=O)C=CCCCC=CC(=O)OCC	7.0%[8.59 µM]	6.7%[8.59 µM]
CN=C1C=CC(=C(c2ccc(N(C)C)cc2)c2ccc(N(C)C)cc2)C=C1	2.82µM*	3.55µM*
COc1cccc([C@@H]2Oc3ccc(Br)cc3[C@H](O)[C@@H]2O)c1	?	12.3%[8.59 µM]
COc1ccc(O[C@H]2C=C[C@@H](c3ccccc3)O[C@H]2CON=C(C)CCN2CCCc3nc(C)c(C)cc32)cc1	?	1.8%[8.59 µM]
Cc1cccc2c(N=Nc3ccc(S(N)(=O)=O)cc3)c(O)[nH]c12	-14.6%	58.0%
NS(=O)(=O)c1ccc(Nc2cc(-c3cccc(O)c3)[nH]n2)cc1	78.5%	43.3%
CNCCC(Oc1ccc(C(F)(F)F)cc1)c1ccccc1 (centres undefined)	7.08µM*	17.8µM*!
CC(C)[C@@H](OCc1ccccc1)[C@H](C)C=NO[C@H](C)c1cn([C@H](CO)Cc2ccccc2)nn1	37.5%[8.59 µM]	-4.1%[8.59 µM]
C#C[C@]1(O)CC[C@H]2[C@@H]3CCC4=CC(=O)CCC4=C3C=C[C@@]21CC	7.0%	?
CNC(=O)c1ncccc1Nc1nc(Nc2cc3c(cc2OC)CCCN3C(=O)CN(C)C)nc2[nH]ccc12	2.5µM*	?
Cn1cnc2c(F)c(Nc3ccc(Br)cc3Cl)c(C(=O)NOCCO)cc21	7.6%	8.6%
COC(=O)[C@]12C[C@@H]3CCN(C(=O)N[C@@H]1c1ccccc1)[C@@]32C	75.7%[8.59 µM]	.
COC(=O)C1=C(C)NC(C)=C([N+](=O)[O-])C1c1ccccc1C(F)(F)F (centres undefined)	-26.9%	-28.9%
Cc1c(C2CCN(CCc3ccccc3)CC2)noc1-c1ccc(Cl)cc1	11.2µM*	-11.9%
Nc1ncnc2c1ccn2[C@@H]1O[C@H](CO)[C@@H](O)[C@H]1O	1.41µM*	2.51µM*
C=C[C@@H](O)C[C@H]1C=C[C@@H]2C[C@H](C=C)OP(=O)(O1)O2	1.7%	8.7%
COCC1=C2c3ccccc3[C@H](C[N+](=O)[O-])C(C(=O)OC)(C(=O)OC)C[C@@H]2n2c(=O)n(-c3ccccc3)c(=O)n2C1	-14.6%	7.08µM*!
CCC(=O)N[C@@H]1c2ccccc2C2(CCN(Cc3[nH]c4c(Cl)cccc4c3C)CC2)[C@H]1OC	11.2µM*	25.1µM*
CC(C)CN(C[C@@H](O)[C@H](Cc1ccccc1)NC(=O)O[C@@H]1CCOC1)S(=O)(=O)c1ccc(N)cc1	-12.7%	-7.7%
CC1=C(/C=C/C(C)=C/C=C/C(C)=C/C=C/C=C(C)/C=C/C=C(C)/C=C/C2=C(C)C[C@@H](O)CC2(C)C)C(C)(C)C[C@H](O)C1	8.6%	28.2µM*
CC[C@@H](c1ccccc1)n1c(=O)n2n(c1=O)[C@H]1[C@H](O)[C@@H]3O[C@H]3C(=NOCc3ccccc3)[C@H]1CC2	?	6.4%[8.59 µM]
COC(=O)C1=C(C(=O)OC)[C@@H]2Nc3ccccc3[C@@]23C[C@@H](C(=O)OC)N(C(=O)NC(C)(C)C)C3=N1	1.5%[8.59 µM]	5.4%[8.59 µM]
COC(=O)CC1C2(C)CC34OC5(C)O[C@@]6(C7/C(=C(/O)C(C)C)C(=O)OC(c8ccoc8)[C@]7(C)C(OC(C)=O)C(OC(C)=O)[C@]6(O5)[C@@]13C)C(OC(C)=O)[C@]4(O)C2OC(=O)C(C)C (some centres undefined)	?	-2.4%
SMILES	Marburg entry	Lassa entry
COC(=O)N[C@H](CC(C)=O)c1cccc(F)c1	-6.7%[8.59 µM]	21.0%[8.59 µM]
CCOC(=O)OC[C@H]1O[C@H](C#Cc2ccc(F)cc2F)C=C[C@H]1OC(=O)OCC	-14.6%[8.59 µM]	1.1%[8.59 µM]
CCN1C(=NCc2ccc(OC)cc2)NC(c2ccccc2)C(C(=O)OC)=C1C (centres undefined)	-22.1%[8.59 µM]	9.9%[8.59 µM]
C=CCN1C(=O)[C@]2(O[C@H](C)CC3=CCCC32)c2c(Br)cccc21 (some centres undefined)	2.0%[8.59 µM]	46.7%[8.59 µM]
CCN(CC)CCOC(=O)C(c1ccccc1)C1CCCCC1 (centres undefined)	?	-10.8%
COC(=O)C1=C2CCCO[C@H]2[C@@H]2[C@@H](C)[C@H](OC)c3ccccc3[C@@H]12	1.6%[8.59 µM]	-12.9%[8.59 µM]
C[C@@H]1[C@H](O)[C@@H](C)/C=C/C=C\C=C\C=C\C=C\C=C\C=C\[C@H](O[C@@H]2O[C@H](C)[C@@H](O)[C@H](N)[C@@H]2O)C[C@@H]2O[C@](O)(C[C@@H](O)C[C@@H](O)[C@H](O)CC[C@@H](O)C[C@@H](O)CC(=O)O[C@H]1C)C[C@H](O)[C@H]2C(=O)O (stereo in doubt)	18.3%	-1.3%
COc1ccc2c(c1)CO[C@H]([C@H](O)CO)[C@H]2C=Cc1ccccc1	-5.6%[8.59 µM]	.
CC(CN1c2ccccc2Sc2ccc(S(=O)(=O)N(C)C)cc21)N(C)C (centres undefined)	?	-4.7%
OC(c1ccc2c(c1)CN(Cc1cccc3nccnc13)CCO2)C1CCCCC1 (centres undefined)	-6.6%	-1.1%
COC(=O)NCC=Cc1nc(CCCO)co1	-24.0%[8.59 µM]	-24.0%[8.59 µM]
COc1cc(C(CC2=C(c3ccccc3)Cc3ccccc32)NC(=O)C(F)(F)F)cc(OC)c1OC (centres undefined)	8.2%[8.59 µM]	21.0%[8.59 µM]

Compound activity as filed in PubChem.
